The source of these data is PubChem BioAssay (NCI).

About 83,000 compounds went through this panel and 20% of them were active in at least one assay; those are over-represented in the sample as a whole.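 Cell lines were cultured in 96-well plates, exposed to a single compound concentration, and assessed for percent growth 48 hours later.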 Unmarked numbers belong to inactive results. Calls of active or inactive are those of the source. Rule for the calls: active = growth percent below 10; inactive = the rest.

The test system of the assay is RPMI-8226 leukemia. As to the kind of experiment: NCI-60 one-dose screen, 48 h (100 = growth as untreated, 0 = no growth, -100 = all killed). The following applies: 10 µM unless noted.
In the case of `Cc1ccc(S(=O)(=O)N2CCN(C(=O)CSc3nc4ccc(C)cc4[nH]3)CC2)cc1`, the growth was 108%.

For `COc1ccc(CC(=O)Nc2nn3c(-c4cc(C(F)(F)F)cc(C(F)(F)F)c4)nnc3s2)cc1`, the growth is 39.7%.

Take `O=C(/C=C/c1ccc([N+](=O)[O-])cc1)c1ccc2c3c(cccc13)CC2`: the growth was -14.1% (active). Then `FC(F)(F)c1cc(-c2nnc3n2N=C(N2CCCC2)CS3)cc(C(F)(F)F)c1`, with 95%; and `Clc1ccc(C2c3ccccc3-c3nccn32)c(Cl)c1` (centres undefined), with 26.5%. For the compound `COC(=O)c1c(NC(=O)CSc2nnnn2-c2ccc(OC)cc2)sc(C)c1C`, the growth was 89.8%. On to `O=[N+]([O-])c1ccc(NS(=O)(=O)c2ccc(Cl)c(Cl)c2)cc1`, for which the growth was 35.6%. As for `O=C(O)C1CCN(S(=O)(=O)c2ccc(-c3ccccc3)cc2)CC1`, the figure is 58.7%; as for `O=C1/C=C/[C@@H](O)[C@@H]2C[C@@H](O)C[C@H]2/C=C/CCC[C@H](CO)O1`, 37.4%. In the case of `COc1ccc(N2CCN(CC(=O)N3CCN(c4nnc(-c5ccccc5)c(-c5ccccc5)n4)CC3)CC2)cc1`, the growth was 1.97% (active). Regarding `CCN(CC)CCOCC[C@H]1CC[C@H]2[C@@H]3[C@H](C)Cc4cc(OS(N)(=O)=O)ccc4[C@H]3CC[C@]12C`, the growth is -56.4% (active). With `COc1cc(-c2n[nH]nc2-c2ccccn2)cc(OC)c1OC`, the growth is 85.1%. For `Cc1cc(C)c2c(N)c3cccc(C)c3nc2n1`, the growth is -35% (active). `N[C@H](CS)C(=O)O`: the growth was 101%.
